What all share (experiment): qHTS profiling for inhibitors of Plasmodium falciparum proliferation (AID 504749); further: nearly all actives have a fitted effect of over 60% in size
What all share (settings): P. falciparum in erythrocytes, SYBR Green DNA, 72 h; series mostly up to 28.7 µM
On the technique in general: In qHTS, concentration-response curves come from the screen itself.

One experiment concerns HB3. The method, boiled down: (§1)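 Quantitative HTS: compounds pinned into medium, infected erythrocytes added (0.3% parasitemia, 2.5% hematocrit), 72 h culture at 37 C under 5% CO2. Saponin/Triton lysis with SYBR Green I, overnight RT, then fluorescence read.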
Another experiment concerns ICS. The method, boiled down: as §1
A further experiment deals with JCK. The method in brief: as §1
For the next experiment, the system named is N140. The method in brief: as §1
The test system of another experiment is P93_24. The method in brief:
as §1

The subject of another experiment is P94_40. The method in brief:
as §1

In a further experiment the test system is PAD. The method, boiled down: as §1
The test system of the next experiment is PC15. The method in brief:
as §1

A further experiment concerns PC26. The method, boiled down:
as §1

Another experiment deals with PC49. The method, boiled down:
as §1

Inconclusive results are not listed. Activity calls are given as the source filed them. The call rests on the fitted dose curve; in most records, active means well fitted inhibition curve with a large enough effect; inconclusive means small, poorly fitted or top-dose-only effect; inactive means flat fitted curve, though single readings scatter.
Potency means the concentration at half of the fitted maximal effect.

As to `Oc1cc(O)c2c(c1)OC(c1ccc(O)c(O)c1)C(O)C2` (stereo not given), the Potency entry with HB3, with ICS, with JCK, with N140, in the experiment on P93_24 and in the experiment on P94_40 was “inactive” in each case. The Potency entry in the experiment with PAD, with PC15, in the experiment on PC26 and with PC49 was “inactive” in each case.
In the case of `COC(=O)[C@H]1[C@H]2CC3c4[nH]c5ccccc5c4CCN3C[C@@H]2CC[C@@H]1O` (stereo not given in full), the Potency result in the experiment on HB3, in the experiment with ICS, in the experiment with JCK, in the experiment on N140, with P93_24 and in the experiment on PAD was “inactive” each time. Moreover, the Potency entry in the experiment with PC15 and in the experiment with PC49 was “inactive” in each case.
As to `IC(I)I`, the Potency result in the experiment with HB3, in the experiment with ICS, with JCK, in the experiment with N140, in the experiment with P93_24 and in the experiment on P94_40 was “inactive” throughout. In addition, the Potency entry in the experiment with PAD, with PC15, with PC26 and with PC49 was “inactive” in each case.
As for `CCNC(=O)[C@@H]1CCCN1C(=O)[C@H](CCCN=C(N)N)NC(=O)[C@H](CC(C)C)NC(=O)[C@@H](Cc1c[nH]c2ccccc12)NC(=O)[C@H](Cc1ccc(O)cc1)NC(=O)[C@H](CO)NC(=O)[C@H](Cc1c[nH]c2ccccc12)NC(=O)[C@H](Cc1cnc[nH]1)NC(=O)[C@@H]1CCC(=O)N1`, the Potency with HB3 was 11.2 µM (active); in the experiment with ICS, 2.24 µM (active); in the experiment with JCK, 14.1 µM (active); with N140 it was 4.47 µM (active); in the experiment on P93_24, 3.16 µM (active); in the experiment with P94_40 it was 7.94 µM (active). The Potency in the experiment on PAD was 2.24 µM (active); with PC15, 3.55 µM (active); in the experiment on PC26, 3.38 µM (active); with PC49, 2.82 µM (active).
For `O=C(O)c1cc(O)c2c(c1)[O][Bi][O]2`, the Potency result with HB3, in the experiment with ICS, in the experiment with JCK, with N140, in the experiment with P93_24 and in the experiment with P94_40 was “inactive” in each case. The Potency entry in the experiment with PAD, in the experiment on PC15, in the experiment on PC26 and in the experiment on PC49 was “inactive” each time.
Take `CC(C)(C)C(=O)OCOC(=O)[C@@H]1N2C(=O)[C@@H](N=CN3CCCCCC3)[C@H]2SC1(C)C`: the Potency entry in the experiment with HB3, in the experiment on ICS, with JCK, in the experiment on N140, with P93_24 and in the experiment with P94_40 was “inactive” throughout. The Potency result in the experiment on PAD, in the experiment with PC15 and in the experiment with PC49 was “inactive” in each case.
Regarding `CCCCC(C)(O)C/C=C/[C@H]1[C@H](O)CC(=O)[C@@H]1CCCCCCC(=O)OC` (stereo not given in full), the Potency entry with HB3, in the experiment on ICS, in the experiment with JCK, with N140, with P93_24 and in the experiment with P94_40 was “inactive” each time. Moreover, the Potency entry in the experiment on PAD, in the experiment on PC15, in the experiment with PC26 and in the experiment on PC49 was “inactive” in each case.
`CCCCC/C=C\C/C=C\CCCCCCCC(=O)O`: the Potency result in the experiment with HB3, in the experiment with ICS, in the experiment with JCK, with N140, in the experiment with P93_24 and with P94_40 was “inactive” throughout. The Potency entry in the experiment with PAD, in the experiment with PC15, in the experiment on PC26 and with PC49 was “inactive” each time.
In the case of `O=C(O)c1cc(=O)c2c3nc4ccccc4oc-3cc(=O)c2[nH]1`, the Potency with HB3 is 12.6 µM (active); in the experiment with ICS, 0.891 µM (active). In addition, the Potency entry with JCK, in the experiment with N140, in the experiment on P94_40 and with PC49 was “inactive” each time.
For `Cc1cc(C(=O)NNCc2ccccc2)no1`, the Potency entry in the experiment on HB3, in the experiment on ICS, in the experiment on JCK, in the experiment with N140, in the experiment with P93_24 and with P94_40 was “inactive” throughout. Also, the Potency entry in the experiment on PAD, in the experiment on PC15, with PC26 and with PC49 was “inactive” each time.
As to `Cc1c(C)c2c(c(C)c1O)CC[C@@](C)(CCC[C@H](C)CCC[C@H](C)CCCC(C)C)O2`, the Potency result in the experiment on HB3, in the experiment on ICS, with JCK, with N140, with P93_24 and in the experiment on P94_40 was “inactive” throughout. Moreover, the Potency result in the experiment with PAD, in the experiment on PC15, in the experiment on PC26 and in the experiment on PC49 was “inactive” in each case.
With `CCOC(=O)C1=C(C)NC(C)=C(C(=O)OCC)C1c1ccccc1C=CC(=O)OC(C)(C)C`, the Potency is 12.6 µM (active) in the experiment with HB3; 4.47 µM (active) in the experiment on ICS; 10 µM (active) in the experiment on N140; 7.08 µM (active) with P93_24; 10 µM (active) with PC15; 10.7 µM (active) in the experiment on PC26. In addition, in the experiment on JCK, the Potency entry is “inactive”.
As to `CC(C)=O`, the Potency entry with HB3, with ICS, with JCK, in the experiment with N140, in the experiment with P93_24 and in the experiment with PAD was “inactive” each time. The Potency result in the experiment with PC15, in the experiment on PC26 and with PC49 was “inactive” each time.
Turning to `CC(C)N=c1cc2n(-c3ccc(Cl)cc3)c3ccccc3nc-2cc1Nc1ccc(Cl)cc1`, the Potency result with HB3, in the experiment with JCK, with N140, in the experiment on P93_24, in the experiment with PAD and with PC26 was “inactive” throughout. Moreover, the Potency result with PC49 is “inactive”. Besides, the Potency in the experiment with ICS is 3.16 µM (active).
As to `CC(Cc1ccc(O)c(O)c1)C(C)Cc1ccc(O)c(O)c1` (stereo not given), the Potency result in the experiment on HB3, with JCK, in the experiment on N140 and with PC49 was “inactive” throughout. In addition, the Potency in the experiment with ICS is 10 µM (active).
Take `CCCCCCCC/C=C\CCCCCCCC(=O)O`: the Potency entry in the experiment on HB3, in the experiment on ICS, with JCK, with N140, with P93_24 and in the experiment on P94_40 was “inactive” in each case. Further, the Potency entry with PAD, with PC26 and in the experiment on PC49 was “inactive” throughout.
In the case of `C[C@]12CCC(=O)C=C1CC[C@@H]1[C@@H]2[C@@H](O)C[C@@]2(C)[C@H]1CC[C@]2(O)C(=O)COP(=O)(O)O`, the Potency entry in the experiment with HB3, with ICS, in the experiment with JCK, with N140, in the experiment on P94_40 and in the experiment on PAD was “inactive” throughout. Besides, the Potency result in the experiment with PC15, in the experiment with PC26 and with PC49 was “inactive” in each case.
With `O=C(O)CCC(=O)C(=O)O`, the Potency entry in the experiment with HB3, with ICS, in the experiment on JCK, with N140, in the experiment with P93_24 and in the experiment on P94_40 was “inactive” throughout. The Potency entry in the experiment with PAD, in the experiment with PC15, with PC26 and with PC49 was “inactive” throughout.
With `CCC(=O)NCCC1CCc2ccc3c(c21)CCO3` (stereo not given), the Potency entry in the experiment with HB3, in the experiment with ICS, in the experiment with JCK, with N140, in the experiment on P93_24 and in the experiment on P94_40 was “inactive” each time. Moreover, the Potency result in the experiment on PAD, in the experiment on PC15, in the experiment on PC26 and in the experiment with PC49 was “inactive” in each case.
As for `COc1ccc2c3c1O[C@H]1C[C@@H](O)C=C[C@@]31CCN(C)C2`, the Potency entry in the experiment on HB3, with ICS, with JCK, in the experiment on N140, in the experiment with P93_24 and in the experiment with P94_40 was “inactive” each time. Moreover, the Potency entry in the experiment with PAD, in the experiment with PC15, in the experiment with PC26 and in the experiment with PC49 was “inactive” in each case.

Values taken from PubChem BioAssay (NCATS).
